The values below come from paper PMC5540273 (PLoS ONE, 2017).
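Note: KINOMEscan kinase panel screen.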

In this assay the test system is CSNK1E. To be noted: concentration: 1 μM, replicates: in singlicate; n = 1.
For `CN(C)S(=O)(=O)c1cc(-c2ccc3nccc(-c4cccc(S(N)(=O)=O)c4)c3c2)cnc1N` [GSK1669921], the “%Inh” value is 33%. Under `CCS(=O)(=O)c1ccc(OC)c(Nc2nccc(-c3c(-c4cccc(NC(=O)c5c(F)cccc5F)c4)nn4ncccc34)n2)c1` [GSK326180] stands 35%. Regarding `COc1cc(Nc2nccc(N3CCC(NC(=O)c4cc5ccccc5s4)C3)n2)cc(OC)c1OC` (centres unmarked) [GSK1379760], the “%Inh” value was found to be 0%. On to `Cc1ccc(F)c(C(=O)Nc2cccc(-c3nn4ccccc4c3-c3ccnc(Nc4cccc(F)c4)n3)c2)c1F` [GSK361061], for which the “%Inh” value is recorded as 54%.

Consider `Clc1ccc(-c2nn3ncccc3c2-c2ccnc(Nc3ccc4c(c3)OCCO4)n2)cc1` [GW829116], for which the “%Inh” value is listed as 98.6%. On to `CCCCc1nn2ncccc2c1-c1ccnc(Nc2ccc(N3CCN(C)CC3)cc2)n1` [GW684941], for which the “%Inh” value came out at 99.4%. With `CCn1c(-c2nonc2N)nc2c(C#CC(C)(C)O)ncc(OCCCCN)c21.O=C(O)C(F)(F)F.O=C(O)C(F)(F)F` [GSK507274], the “%Inh” value turned out to be 38%. Under `O=C(NC1CCN(c2ccnc(Nc3ccc(F)cc3)n2)C1)c1cc2ccccc2s1` (centres unmarked) [GSK1379716] stands 28%; under `COc1cc2c(cc1OCCN1CCNCC1)ncc1c3ccc(C#N)cc3[nH]c21`, 0%. As to `COc1cc(Nc2nccc(N3CCC(NC(=O)Nc4cccc(C(C)=O)c4)C3)n2)cc(OC)c1OC` (centres unmarked) [GSK1379753], the “%Inh” value was determined as 18%.

For `O=C(Nc1cccc(-c2nn3ccccc3c2-c2ccnc(Nc3cccc(C(F)(F)F)c3)n2)c1)c1c(F)cccc1F` [GSK292658], the “%Inh” value was determined as 46%.

With `CN(c1ccc(NC(=O)Nc2cc(C(F)(F)F)ccc2F)cc1)c1ccnc(Nc2ccc(S(N)(=O)=O)cc2)n1` [GW809893], the “%Inh” value worked out at 1%.

Take `Cc1cccc(NC(=O)Nc2ccc(Oc3ncnc4ccn(C)c34)cc2)c1`: the “%Inh” value was determined as 11%. The figure for `Cl.c1ccc(-c2ccc3c(Nc4ccc5[nH]ccc5c4)ccnc3c2)nc1` [GW440138] is 27%. For `CN1CCN(CCCNc2nccc(-c3c(-c4ccc(F)cc4)nn4cc(C(F)(F)F)ccc34)n2)CC1` [GW621581], the “%Inh” value is 92.9%. Under `C[C@@H](Oc1cc(-n2cnc3cc(-c4ccnc(NCCS(C)(=O)=O)c4)ccc32)sc1C(N)=O)c1ccccc1Cl` [GSK907232] stands 17%; under `Cc1cccc(Nc2nc(N[C@H]3CCNC3)ncc2C(N)=O)c1.Cl` [GSK2197149], 86%; under `CCc1ccc(-c2ccc3c(c2)-c2c(cnn2C)S(=O)(=O)N3C)cc1`, 1%. As to `COc1cc(Nc2ncc3c(C)nc(-c4cc5ccccc5[nH]4)n3n2)cc(OC)c1OC` [GW869516], the “%Inh” value is 15%. The figure for `Cc1ccc(S(=O)(=O)Nc2ccc(Nc3nccc(Nc4cccc5[nH]ncc45)n3)cc2)cc1` [GSK581271] is 36%. Turning to `COc1ccc(Nc2nccc(NCCNC(=O)c3cc4ccccc4s3)n2)cc1` [GSK1379896], the “%Inh” value is given as 16%. `CN1CCN(Cc2cccc(-c3ccc4c(Nc5ccc(Oc6ccccc6)cc5)ccnc4c3)c2)CC1` [GW578342]: the “%Inh” value was found to be 2%.

For `COc1ccc(Nc2nccc(N3CCC(NC(=O)Nc4cccc(OC)c4)C3)n2)cc1` (centres unmarked) [GSK1379742], the “%Inh” value was found to be 34%. Under `O=C(Nc1n[nH]c2cc(-c3ccoc3)ccc12)C1CC1` [SB-738481] stands 0%; under `Nc1ncnc2c1nc(-c1ccccc1)n2-c1ccccc1` [SKF-97293], 23%. As for `COc1ccc(CNC(=O)NC2CCN(c3ccnc(Nc4ccc(F)cc4)n3)CC2)cc1` [GSK1379788], the “%Inh” value is listed as 63%.

Consider `Cc1occc1-c1ncc(OC[C@@H](N)Cc2c[nH]c3ccccc23)cc1-c1ccc2[nH]nc(C)c2c1.O=C(O)C(F)(F)F` [GSK682037], for which the “%Inh” value was 99.9%. Under `c1ccc(-c2n[nH]cc2Nc2ccnc3ccccc23)nc1` [GW694077] stands 63%; under `O=C(Nc1cccc(-c2nn3ncccc3c2-c2ccnc(Nc3ccccc3)n2)c1)c1c(F)cccc1F` [GSK198271], 85%; under `Nc1n[nH]c2cnc(-c3ccccc3)cc12` [SB-642124], 16%.

As to `CC(=O)Nc1nc2cnc(Nc3cc(NC(=O)c4cccc(C5(C#N)CC5)c4Cl)ccc3C)nc2s1`, the “%Inh” value amounted to 0%. On to `O=C(Nc1n[nH]c2nc(-c3ccc(O)cc3)ccc12)C1CC1` [SB-710363], for which the “%Inh” value is on record as 12%.
